Measured values: PubChem BioAssay (EPA / NIEHS)
Records with an inconclusive call do not appear. The source made the active and inactive calls. How the source made its calls: active means hit-call score of the fitted dose curve at least 0.9, where 1 is the maximum; inconclusive means response in the unintended direction; inactive means score below 0.9.

Tests used:
[1] = biological target: human Constitutive Androstane Receptor (CAR), NR1I3 (gene 9970) (UniProt Q14994); assay: NVS_NR_hCAR_Antagonist: NovaScreen (NVS) Nuclear Receptor Binding Assay for human Constitutive Androstane Receptor Antagonism (CAR) (AID 2283344)
Outline: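 Cell-free TR-FRET binding read 1 h after dosing, antagonist mode; loss of signal versus DMSO baseline. Primary screen in duplicate at a single 25 uM; actives retested in concentration series.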

[2] = biological target: Bile acid receptor (Homo sapiens) (UniProt Q96RI1); assay: NVS_NR_hFXR_Antagonist: NovaScreen (NVS) Nuclear Receptor Binding Assay for human Farnesoid X Receptor Antagonism (FXR) (AID 2283350)
Outline: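 Cell-free TR-FRET ligand-binding read-out on human FXR (NR1H4) in antagonist mode, measured 1 h after dosing. Primary screen in duplicate at 25 uM, actives retested in concentration series; signal loss scored versus DMSO.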

[3] = biological target: Bile acid receptor (Homo sapiens) (UniProt Q96RI1); assay: NVS_NR_hFXR_Agonist: NovaScreen (NVS) Nuclear Receptor Binding Assay for human Farnesoid X Receptor Agonism (FXR) (AID 2283347)
Outline: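 Cell-free TR-FRET binding assay with extracted human FXR protein, agonist format, read 1 h after dosing. Primary screen at 25 uM single concentration in duplicate, actives retested in concentration series; gain of signal versus DMSO.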

[4] = biological target: Estrogen receptor (Homo sapiens) (UniProt P03372); assay: OT_ER_ERaERa_1440: Odyssey Thera (OT) 24-hour HEK293T Protein-Complementation Assay for Estrogen Receptor-alpha/-alpha Homodimer (AID 2283349);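 further: hits raise fluorescence above DMSO for agonists and antagonists alike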
Outline: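 Readout is the rise in mean fluorescence from reporter fragment complementation when ERα LBD (aa 310-547) units dimerize in HEK293T cells. Measured 24 h after dosing and analysed as increase over DMSO control.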

[5] = biological target: Estrogen receptor (Homo sapiens) (UniProt P03372); assay: OT_ER_ERaERa_0480: Odyssey Thera (OT) 8-hour HEK293T Protein-Complementation Assay for Estrogen Receptor-alpha/-alpha Homodimer (AID 2283351);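 further: rise in fluorescence from reassembled reporter fragments on ERα LBD homodimer in nucleus or whole cell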
Outline: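 HEK293T cells stably expressing the human ERα ligand-binding domain (aa 310-547) as a homodimer PCA were dosed with compound for 8 h. Gain of fluorescence intensity versus DMSO vehicle was read by laser scanning cytometry.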

Sequence of Estrogen receptor (Homo sapiens) (P03372 whole entry, looked up, the tested form may be a part): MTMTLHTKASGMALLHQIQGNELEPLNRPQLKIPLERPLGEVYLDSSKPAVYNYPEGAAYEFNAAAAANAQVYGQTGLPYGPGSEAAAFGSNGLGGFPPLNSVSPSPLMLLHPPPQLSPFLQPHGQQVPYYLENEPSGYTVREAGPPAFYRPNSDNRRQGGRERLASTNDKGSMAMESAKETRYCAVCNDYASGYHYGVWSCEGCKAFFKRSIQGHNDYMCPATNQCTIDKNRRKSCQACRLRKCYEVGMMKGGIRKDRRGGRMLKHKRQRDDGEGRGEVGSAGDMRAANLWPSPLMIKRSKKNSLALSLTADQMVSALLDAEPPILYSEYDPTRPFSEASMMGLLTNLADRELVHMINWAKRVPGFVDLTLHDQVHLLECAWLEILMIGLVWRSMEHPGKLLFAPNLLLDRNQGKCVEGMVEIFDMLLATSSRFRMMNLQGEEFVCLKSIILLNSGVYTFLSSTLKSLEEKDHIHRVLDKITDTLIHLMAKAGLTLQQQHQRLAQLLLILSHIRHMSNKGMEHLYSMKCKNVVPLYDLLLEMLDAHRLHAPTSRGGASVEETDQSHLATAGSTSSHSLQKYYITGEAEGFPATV
Sequence of Bile acid receptor (Homo sapiens) (Q96RI1 whole entry, looked up): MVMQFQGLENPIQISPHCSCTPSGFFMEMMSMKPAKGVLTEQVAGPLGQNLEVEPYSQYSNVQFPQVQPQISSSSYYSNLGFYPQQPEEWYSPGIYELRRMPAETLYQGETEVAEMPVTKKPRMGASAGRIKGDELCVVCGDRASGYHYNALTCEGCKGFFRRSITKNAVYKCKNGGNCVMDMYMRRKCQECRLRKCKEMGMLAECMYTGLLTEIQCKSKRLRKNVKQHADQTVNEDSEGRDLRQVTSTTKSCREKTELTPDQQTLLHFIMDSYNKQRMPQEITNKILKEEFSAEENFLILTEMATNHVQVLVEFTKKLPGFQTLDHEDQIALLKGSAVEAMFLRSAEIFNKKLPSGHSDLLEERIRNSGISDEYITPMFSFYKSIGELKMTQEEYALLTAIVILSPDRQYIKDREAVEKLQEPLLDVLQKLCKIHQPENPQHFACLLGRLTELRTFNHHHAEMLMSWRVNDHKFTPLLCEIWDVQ
Sequence of human Constitutive Androstane Receptor (CAR), NR1I3 (gene 9970) (Q14994 whole entry, looked up): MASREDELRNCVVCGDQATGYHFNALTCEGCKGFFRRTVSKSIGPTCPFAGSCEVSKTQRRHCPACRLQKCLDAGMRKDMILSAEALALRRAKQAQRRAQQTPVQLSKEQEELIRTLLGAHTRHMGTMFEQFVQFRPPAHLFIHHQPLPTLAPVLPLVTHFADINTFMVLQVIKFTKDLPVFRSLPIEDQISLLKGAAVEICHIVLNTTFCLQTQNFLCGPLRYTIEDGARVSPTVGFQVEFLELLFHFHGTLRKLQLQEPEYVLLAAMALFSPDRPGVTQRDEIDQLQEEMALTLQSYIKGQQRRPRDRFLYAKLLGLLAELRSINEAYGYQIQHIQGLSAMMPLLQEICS

**Q.** `CC(COc1ccc(Oc2ccccc2)cc1)Oc1ccccn1` (configuration not stated) was tested. Which outcome [1] did it give?
**A.** Its outcome is “inactive”.

**Q.** What about the AC50 [2] of the same molecule?
**A.** Its AC50 is 6.89 µM (active).

**Q.** What does the source list for `Nc1c(Cl)cc([N+](=O)[O-])cc1Cl`?
**A.** outcome [3]: inactive; outcome [4]: inactive; outcome [5]: inactive

**Q.** What does the source list for `CCc1cccc(CC)c1N(COC)C(=O)CCl`?
**A.** AC50 [1]: 9.33 µM (active); outcome [4]: inactive
